Measured values: PMC4336329 (PLoS ONE, 2015)
In all, about 310,000 compounds went through this assay and about 14,000 (4.5%) showed an effect of 50% or more. The effect is printed as a negative number. The sample as a whole holds a higher share of strong results than the screen did.

biological target: human ether-à-go-go-related gene (hERG) potassium channel (human, UniProt Q12809); test: primary screen, population patch clamp on CHO cells stably expressing hERG; higher = less effect of the substance
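Also: peak tail current of the secondary pulse compared with the same well before compound.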

human ether-à-go-go-related gene (hERG) potassium channel, sequence (Q12809 whole entry, looked up): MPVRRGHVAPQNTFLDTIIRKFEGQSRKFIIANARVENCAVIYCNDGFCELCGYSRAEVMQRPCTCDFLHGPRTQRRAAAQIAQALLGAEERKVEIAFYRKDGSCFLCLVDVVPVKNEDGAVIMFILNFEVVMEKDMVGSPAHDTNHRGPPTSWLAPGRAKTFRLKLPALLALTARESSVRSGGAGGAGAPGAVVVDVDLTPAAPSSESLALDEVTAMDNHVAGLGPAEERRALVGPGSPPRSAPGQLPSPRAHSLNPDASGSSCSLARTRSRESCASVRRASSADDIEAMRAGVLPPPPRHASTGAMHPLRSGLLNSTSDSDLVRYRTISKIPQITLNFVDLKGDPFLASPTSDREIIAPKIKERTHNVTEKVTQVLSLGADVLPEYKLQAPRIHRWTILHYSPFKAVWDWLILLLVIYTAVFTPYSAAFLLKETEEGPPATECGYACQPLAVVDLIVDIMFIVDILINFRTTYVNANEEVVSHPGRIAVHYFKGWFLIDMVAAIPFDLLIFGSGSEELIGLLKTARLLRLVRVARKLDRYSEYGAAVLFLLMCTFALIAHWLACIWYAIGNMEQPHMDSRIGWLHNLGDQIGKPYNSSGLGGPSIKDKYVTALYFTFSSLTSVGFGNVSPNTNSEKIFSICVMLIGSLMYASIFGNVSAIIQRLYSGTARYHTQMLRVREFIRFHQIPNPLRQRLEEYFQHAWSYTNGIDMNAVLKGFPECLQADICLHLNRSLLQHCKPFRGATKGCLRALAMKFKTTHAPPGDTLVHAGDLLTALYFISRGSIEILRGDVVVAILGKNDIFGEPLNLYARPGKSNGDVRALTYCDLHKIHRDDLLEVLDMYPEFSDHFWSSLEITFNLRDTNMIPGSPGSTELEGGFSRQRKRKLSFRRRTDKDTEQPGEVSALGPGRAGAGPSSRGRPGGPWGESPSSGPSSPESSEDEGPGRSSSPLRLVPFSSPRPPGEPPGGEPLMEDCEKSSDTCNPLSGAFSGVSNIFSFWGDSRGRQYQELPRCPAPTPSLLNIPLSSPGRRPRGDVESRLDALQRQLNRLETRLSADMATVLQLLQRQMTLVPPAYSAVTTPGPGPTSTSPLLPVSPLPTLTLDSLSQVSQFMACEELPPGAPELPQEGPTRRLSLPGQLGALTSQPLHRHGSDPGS

SMILES	hERG current change (%, negative = inhibition) at 10uM [%]
COC(=O)C1=C(c2ccc(C(C)=O)cc2)C[C@@H]2CC[C@H]1N2C(=O)N1CCCCC1	-16.9
COc1cc(Cl)c(C)cc1NC(=O)CSc1nnc(-c2ccco2)n1CC(C)C	-62.1
C/C(=N\Nc1ccc([N+](=O)[O-])cc1)c1ccc(N2CCOCC2)cc1	4.46
CC1Cc2ccccc2N1C(=O)COC(=O)C1=COCCO1 (centres unmarked)	-7.1
COCCN1C(=O)CS/C1=C(/C#N)C(=O)NCc1ccco1	-7.92
CCCCN(C)CCN1C(=O)C2C(C(=O)Nc3ccc(Cl)cc3)C3C=CC2(O3)C1C(=O)NC1CCCCC1 (centres unmarked)	-70.2
CCOc1ccc(C(=O)N2CCCCCC2)cc1	2.03
Cc1noc(C)c1COC(=O)Cc1ccc(Cl)cc1	-5.13
CCCCCOC(=O)Cc1c(O)c2ccccc2[nH]c1=O	12.8
CCOc1cccc(C(=O)Nc2ccc3c(c2)OCCO3)c1	3.35
COC(=NC1CCCC1)C(O)c1c[nH]c2ccccc12 (centres unmarked)	-1.61
O=C(Nc1cc2c3c(c1)CC(=O)N3CCC2)c1ccccc1F	0.297
CCC[N+](CC#Cc1ccccc1)(CCC)CC(=O)c1ccc(Cl)cc1	-67.4
CC(OC(=O)CNC(=O)COc1ccccc1)C(=O)N(C)Cc1ccccc1 (centres unmarked)	5.07
CCCCNC(=O)[C@H](Cc1c[nH]c2ccccc12)NC(=O)c1ccccc1Cl	-8.26
CC1CCCN(S(=O)(=O)c2csc(C(N)=O)c2)C1 (centres unmarked)	15.2
CCN(CC)C(=O)c1ccc(NC(=O)c2cccc(C(F)(F)F)c2)cc1	4.47
COc1cc2c(c(OC)c1OC)C(=O)CC2	15.6
CC[C@H](C)/C=C(C)/C=C/C1=CC2=CC(=O)[C@]3(C)OC(=O)[C@@H](C(C)=O)[C@@H]3C2=CO1	4.65
Cc1cc(C(=O)OCC(=O)c2ccc(Cl)c([N+](=O)[O-])c2)c2cccc(C)c2n1	6.36
CCCCCC(=O)Nc1ccc(N2CCN(C(=O)c3ccccc3)CC2)cc1	-62.8

SMILES	hERG current change (%, negative = inhibition) at 10uM [%]
O=C(O)/C=C/C(=O)N1CCN(C(c2ccccc2)c2ccccc2)CC1	40.8
NCCCN1CCN(c2ccccc2)CC1	-8.45
Clc1ccc(/C=N/c2c(-c3ccc(Cl)cc3)nc3n2CCS3)cc1	1.1
O=C(NCCCN1CCCCC1)C1CC(=O)N(CCc2ccccc2)C1 (centres unmarked)	12.3
CC1CCCC(C)N1C(=O)C1CC(c2ccc(F)cc2)=NO1 (centres unmarked)	-7.79
O=C(COc1ccccc1)N1CCN(C(=O)c2ccc([N+](=O)[O-])cc2)CC1	-62.4
COc1ccc(NC(=O)CSc2c(C)n[nH]c2C)cc1	-7.52
COc1ccc2c(c1OC)C(=O)O[C@@H]2[C@H]1c2c(cc3c(c2OC)OCO3)CCN1C	-2.49
C(=C\c1ccccc1)/CN1CCN(Cc2nc(Cc3ccccc3)no2)CC1	-65.1
COc1ccc(CN(C)C2CCCCC2)cc1	-25.1
Cc1cccc(OCC(=O)N2CCN(C(=O)CCC3CCCC3)CC2)c1	-37.3
C[C@]12C(=O)N(c3ccc(F)cc3)C(=O)N1[C@@H]1c3ccccc3OC[C@@H]1[C@H]2c1ccccc1	7.01
CCCC12CN3CC(C)(CN(C1)C3c1ccc([N+](=O)[O-])o1)C2=O (centres unmarked)	-19.6
Cc1sc2ncnc(NCc3ccco3)c2c1C	-16.3
Cc1ccccc1C(=O)Nc1ccc(C(=O)N/N=C/c2ccc(O)c(Br)c2)cc1	-2.99
Cc1nn(C2CCOC(C)(C)C2)c2c1C(c1ccc(OC(C)C)cc1)SCC(=O)N2 (centres unmarked)	-15.5
COc1ccc(NS(=O)(=O)c2cccc(C(=O)NCC3(N(C)C)CCCCC3)c2)cc1	-40.6
CCOC(=O)c1cccc(NC(=O)CSc2nnc(-c3cccnc3)n2CC)c1	-37.5
CCN(CC(=O)NCc1ccc(F)cc1)CC(=O)Nc1ccc(S(=O)(=O)N2CCCC2)cc1	-22.8
COc1ccc(NC(=O)CCc2nnc3ccc(NCc4ccco4)nn23)cc1	1.15
Cc1cccnc1NCC(O)COc1ccccc1 (centres unmarked)	-37.5

SMILES	hERG current change (%, negative = inhibition) at 10uM [%]
Cc1cc(Cl)ccc1OCCCC(=O)N1CCN(C(=O)c2ccco2)CC1	-74.5
CCc1nn(CC(=O)NCCCc2ccccc2)c(=O)c2cc3cc(F)ccc3n12	1.58
Cc1cc(Cl)ccc1Oc1ncnc2oc(-c3ccccc3)cc12	-0.172
CCOC(=O)C1(O)CC(C)=NN1C(=O)c1cccc(Br)c1 (centres unmarked)	25.9
Cn1c(=O)[nH]c(=O)c2c1nc(N1CCN(Cc3ccccc3)CC1)n2CCCc1ccccc1	-31.9
Cn1c(N2C(=O)CC(Cc3ccccc3)C2=O)nc2ccccc21 (centres unmarked)	-17.6
C=C(C)CNC(=S)NN=C1c2ccccc2-c2ccccc21	6.79
CCc1ccc(-c2nc(CN3CCC(C(=O)NCc4ccccc4OC)CC3)c(C)o2)cc1	-68.4
COc1ccc2[nH]c3c(=O)n4c(nc3c2c1)SCC4	6.11
O=C(NCCC1=CCCCC1)Nc1ccc2nsnc2c1	8.84
Fc1ccc(Cn2nnnc2CN2CCN(C3CCCCC3)CC2)cc1	-45.4
Cc1ccc(OCC(=O)N2CCN(C(=O)CCC3CCCC3)CC2)cc1	-54.3
CCN(CC)CCN(C(=O)c1ccc2c(c1)CCCC2)c1nc2c(C)cccc2s1.Cl	-30.2
Cc1ccc(CNC(=O)CCC2CCCN(Cc3cccc4cccnc34)C2)o1 (centres unmarked)	-66
Nc1sc(-c2ccccc2)c(Cc2ccccc2)c1C(=O)O	-2.59
Cn1c(=O)n(C)c2cc(NC(=O)COc3ccc(Cl)cc3)ccc21	-59.4
Nc1nc(NCCc2ccccc2)nc(NCc2ccccc2)c1[N+](=O)[O-]	20.4
CC(=O)N1CCN(c2ncnc3sc(-c4ccccc4)cc23)CC1	-44.4
Brc1ccc(-c2nnc(-c3ccccc3)c(N3CCSCC3)n2)cc1	4.62
Cc1c(CN(C)C(=O)c2ccc(Br)o2)cnn1C	-7.89
